# From PubChem BioAssay
# Where “and” joins values, the source holds several entries; their conditions need not be identical. Equal entries are not always repeated. Records with an inconclusive call do not appear. Calls of active or inactive are those of the source. Unless noted, no stated cut-off is given here; in the data, active means inhibition above about 80%; inactive means the rest.
# Legend:
# [1] = BT084 cell growth, single and combined drugs, ICGC_MB145, cisplatin and BGB IC40 combos (AID 1671461); details: BT084 medulloblastoma cells, drug combinations, stronger effect = higher value;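 further: cells exposed to drugs for 96 hours; 0% = vehicle DMSO and 100% = high DMSO full killing control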
# [2] = RCMB18 cell growth, single agent and combined, cisplatin and BGB IC40 combos (AID 1671462); details: RCMB18 medulloblastoma cells, stronger effect = higher value;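 further: cells exposed to compound for four days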
# [3] = CRL1545 cell growth, single agent and combined, cisplatin and BGB IC20 combos (AID 1671464); details: CRL1545 osteosarcoma cells, stronger effect = higher value;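 further: cells exposed to compound for 96 hours before readout; 0% = vehicle DMSO and 100% = high DMSO killing control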
# [4] = growth inhibition of DIPG cells – cell-based, MIPE5.0 library, qHTS (AID 1347068; cut-off not given, nearly all actives have IC50 up to about 30 µM); details: SU-DIPG-XXV viability
# [5] = viability loss with induced miR-34 in A549 – imaging, A549 dox-inducible miR-34, nuclei and caspase counts, primary screen (AID 1347080;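 active means compounds whose cell count with miR-34 switched on is under 0.7 times the count with it off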); details: A549 miR-34 inducible, Hoechst nuclei count, 48 h
# [6] = growth inhibition, single agent or in combination, cell-based, chromothripsis tumors, cisplatin or BGB combos (AID 1671449); details: LFS_MB_P medulloblastoma cells;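 further: cells exposed for 96 hours; 0% = vehicle DMSO and 100% = killing by high DMSO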
# [7] = growth inhibition, single agent and combos, cell-based, chromothripsis tumors, cisplatin or BGB combos (AID 1671450); details: HDN33 neuroblastoma cells, stronger effect = higher value;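 further: cells exposed to compound for four days; 0% = vehicle DMSO and 100% = cell killing by high DMSO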
# [8] = growth inhibition, single agents and combos, ICB984, cell-based, cisplatin or BGB combos, synergistic combos for chromothripsis tumors (AID 1671451; call rule not given here;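 further: cells exposed for 96 hours before readout; 0% = vehicle DMSO and 100% = killing by high DMSO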); details: ICB984 medulloblastoma cells, drug combinations, stronger effect = higher value
# [9] = growth inhibition, single agents and combos, LFS_MB_1R, cell-based, cisplatin or BGB combos, synergistic combos for chromothripsis tumors (AID 1671452); details: LFS_MB_1R medulloblastoma cells, stronger effect = higher value;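 further: cells exposed for 96 hours before readout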
# [10] = growth inhibition, single agents and combos, HTB85, cell-based, BGB or cisplatin IC20 combos, synergistic combos for chromothripsis tumors (AID 1671453); details: HTB85 osteosarcoma cells, drug combinations, stronger effect = higher value;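 further: cells exposed for 96 hours before readout; 0% = vehicle DMSO and 100% = high DMSO killing control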
# [11] = growth inhibition, single agents and combos, CRL2098, cell-based, BGB or cisplatin IC20 combos, synergistic combos for chromothripsis tumors (AID 1671454); details: CRL2098 osteosarcoma cells, drug combinations, stronger effect = higher value;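 further: cells exposed for 96 h before readout; 0% = vehicle DMSO and 100% = killing by high DMSO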
# [12] = growth inhibition, single agents and combos, HD-MB03, cell-based, BGB or cisplatin IC20 combos, synergistic combos for chromothripsis tumors (AID 1671455; in the data active means inhibition above about 83%;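 further: 0% = vehicle DMSO and 100% = high DMSO as cytotoxic control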); details: HD-MB03 medulloblastoma cells, stronger effect = higher value
# [13] = growth inhibition, single agents and combos, UWB1.289, cell-based, BGB or cisplatin combos, synergistic combos for chromothripsis tumors (AID 1671456); details: UWB1.289 ovarian carcinoma cells, stronger effect = higher value;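 further: cells exposed to compound for four days; 0% = vehicle DMSO and 100% = killing by high DMSO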
# [14] = growth inhibition, single agents and combos, LFS_MB_2R, cell-based, cisplatin combos, synergistic combos for chromothripsis tumors (AID 1671457); details: LFS_MB_2R medulloblastoma cells, stronger effect = higher value;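 further: cells exposed to compound for four days before readout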
# [15] = growth inhibition, MDA-MB-436, cell-based, BGB or cisplatin combos, synergistic combos for chromothripsis tumors (AID 1671458; call rule not given here;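 further: cells exposed for 96 hours; 0% = vehicle DMSO and 100% = killing by high DMSO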); details: MDA-MB-436 breast carcinoma growth inhibition, drug combinations, stronger effect = higher value
# [16] = UWB1.289_BRCA1 ovarian cancer growth, cell-based, BGB or cisplatin combinations (AID 1671459); details: UWB1.289 BRCA1 ovarian carcinoma, drug combinations, stronger effect = higher value
# [17] = drug combination toxicity in non-malignant astrocytes – cell-based, BGB or cisplatin IC20 combos, cytotoxicity control for chromothriptic childhood tumor combination screen (AID 1671460); details: Human astrocytes, viability inhibition, drug combinations, at 0.5 µM, stronger effect = higher value;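 further: cells exposed to compounds for 96 hours before viability readout; 0% = vehicle and 100% = killing control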
# [18] = cisplatin combination, at 0.5 µM
# [19] = measured here: BGB IC40 combination 0.05 uM, at 0.05 µM
# [20] = measured here: BGB IC40 combination, at 0.05 µM
# [21] = measured here: combination with cisplatin, at 0.5 µM
# [22] = measured here: with BGB IC20 combination, at 0.5 µM
# [23] = measured here: with cisplatin IC20 combination, at 0.5 µM
# [24] = stronger effect = lower value, cell number ratio, induced over uninduced
# [25] = measured here: relative caspase fold change +Dox/-Dox
# [26] = measured here: total cells with miR-34 induction, stronger effect = lower value
# [27] = measured here: total cells without miR-34 induction
# [28] = measured here: combination with BGB IC40, at 0.05 µM
# [29] = measured here: combination with cisplatin, at 5 µM
smiles,measurement,setting,value
CNCc1ccc(-c2cc(-c3nc(-c4ccc(S(=O)(=O)C(C)C)cc4)cnc3N)on2)cc1,inhibition,[1]; at 0.5 µM,29.8% (inactive) and 12.8% (inactive)
same,inhibition,[1]; [18],27.7% and 16.2%
same,inhibition,"[1]; cisplatin combination, at 5 µM",109% and 105%
same,inhibition,[1]; [19],-22.6% and -25.3%
same,inhibition,"[1]; single agent, at 5 µM",107% and 108%
same,inhibition,[2]; at 0.5 µM,31.8% (inactive) and 0.94% (inactive)
same,inhibition,"[2]; cisplatin combo, at 5 µM",104% and 103%
same,inhibition,[2]; [20],11.9% and -20.4%
same,inhibition,[2]; [21],38.1% and -11.6%
same,inhibition,"[2]; single agent, at 5 µM",101%
same,inhibition,[3]; at 0.5 µM,95% (active) and 91% (active)
same,inhibition,[3]; [22],91.2% and 85.8%
same,inhibition,[3]; [23],96.8% and 93.6%
same,inhibition,"[3]; single agent, at 0.05 µM",35.3% and -10.3%
same,inhibition,"[3]; single agent, at 5 µM",99.8% and 99.5%
COc1ccc(-c2c(C)nn3c(NCCN4CCOCC4)cc(C)nc23)cc1OC,outcome,[4],inactive
C[C@H](NC(=O)[C@H]1NCC[C@@H]1O)c1ccc(-c2noc(CCC3CCCC3)n2)cc1,outcome,[4],inactive
C=CC(=O)N1CCC(C2CCNc3c(C(N)=O)c(-c4ccc(Oc5ccccc5)cc4)nn32)CC1 (stereo not drawn),outcome,[4],inactive
CC[C@@H]1[C@H](F)C(=O)N[C@@H]1COc1nccc2cc(C(N)=O)c(OC)cc12,outcome,[4],inactive
CCCCCCCCCCCCCCCC(=O)OC[C@H](COP(=O)([O-])OCC[N+](C)(C)C)OC(=O)CCCCCCCCCCCCCCC,fold change,[5]; [24],0.881 (inactive)
same,fold change,[5]; [25],0.572
same,cell count,[5]; [26],5330
same,cell count,[5]; [27],6060
C=CC(=O)N1CCC(CNc2ncnc(N)c2-c2ccc(Oc3ccccc3)cc2)CC1,outcome,[4],inactive
NCCOc1cc(C(=O)Nc2cc(OCCN)c3ccccc3n2)nc(C(=O)Nc2cc(OCCN)c3ccccc3n2)c1,outcome,[4],inactive
same,inhibition,"[6]; at 0.5 µM, stronger effect = higher value",2.22% (inactive)
same,inhibition,"[6]; measured here: combination with BGB IC20, at 0.005 µM",-38.8%
same,inhibition,"[6]; measured here: combination with BGB IC40, at 0.005 µM",62.7%
same,inhibition,[6]; [28],-24.9%
same,inhibition,"[6]; measured here: combination with cisplatin, at 0.5 µM, stronger effect = higher value",12.8%
same,inhibition,"[6]; measured here: combination with cisplatin, at 5 µM, stronger effect = higher value",-64.9%
same,inhibition,"[7]; BGB combo, at 5 µM",-54.1%
same,inhibition,[7]; at 0.5 µM,-9.7% (inactive)
same,inhibition,"[7]; cisplatin combo, at 5 µM",-17.5%
same,inhibition,[7]; [22],-37.5%
same,inhibition,[7]; [23],8.64%
same,inhibition,"[7]; single agent, at 5 µM",-33.3%
same,inhibition,"[8]; BGB IC20 combo, at 0.005 µM",-1.03%
same,inhibition,"[8]; BGB IC40 combo, at 0.005 µM",-1.14%
same,inhibition,"[8]; BGB IC40 combo, at 0.05 µM",41.5%
same,inhibition,[8]; at 0.5 µM,-7.14% (inactive)
same,inhibition,"[8]; cisplatin combo, at 0.05 µM",38.8%
same,inhibition,"[8]; cisplatin combo, at 0.5 µM",5%
same,inhibition,"[8]; cisplatin combo, at 5 µM",-7.59%
same,inhibition,"[8]; measured here: 5 uM single agent, at 5 µM",-6.04%
same,inhibition,[9]; at 0.5 µM,-45.4% (inactive)
same,inhibition,[9]; [28],-42.8%
same,inhibition,[9]; [21],-52.8%
same,inhibition,[9]; [29],-9.07%
same,inhibition,[10]; at 0.5 µM,-5.41% (inactive)
same,inhibition,"[10]; measured here: with BGB IC20, at 0.5 µM",16.9%
same,inhibition,"[10]; measured here: with BGB IC20, at 5 µM",14.7%
same,inhibition,"[10]; measured here: with cisplatin IC20, at 0.5 µM",-18.6%
same,inhibition,"[10]; measured here: with cisplatin IC20, at 5 µM",11.6%
same,inhibition,"[10]; single agent, at 5 µM",-2.66%
same,inhibition,[11]; at 0.5 µM,-35.9% (inactive)
same,inhibition,"[11]; measured here: combination with BGB at IC20, at 0.5 µM",-36.6%
same,inhibition,"[11]; measured here: combination with cisplatin at IC20, at 0.5 µM",-37.8%
same,inhibition,[12]; at 0.5 µM,-13.1% (inactive)
same,inhibition,"[12]; measured here: combo with BGB at IC20, at 0.5 µM",-12.1%
same,inhibition,"[12]; measured here: combo with cisplatin at IC20, at 0.5 µM",-20.4%
same,inhibition,[13]; at 0.5 µM,-1.71% (inactive)
same,inhibition,"[13]; measured here: inhibition with BGB combination, at 0.05 µM",-20.7%
same,inhibition,"[13]; measured here: inhibition with cisplatin combination, at 0.05 µM",-14.5%
same,inhibition,[14]; at 0.5 µM,-18.8% (inactive)
same,inhibition,[14]; [21],-2.5%
same,inhibition,[14]; [29],-13.9%
same,inhibition,[15]; at 0.5 µM,0.88% (inactive)
same,inhibition,"[15]; measured here: BGB combination, at 0.5 µM",5.33%
same,inhibition,"[15]; measured here: BGB combination, at 5 µM",54.3%
same,inhibition,"[15]; measured here: cisplatin combination, at 0.5 µM",-17.7%
same,inhibition,"[15]; measured here: cisplatin combination, at 5 µM",63.8%
same,inhibition,"[16]; BGB combination, concentration series, at 5 µM",15.3%
same,inhibition,[16]; at 0.5 µM,-6.49% (inactive)
same,inhibition,"[16]; cisplatin combination, concentration series, at 5 µM",19.1%
same,inhibition,[17],5.8% (inactive)
same,inhibition,[17]; measured here: combo with BGB IC20,5.26%
same,inhibition,[17]; measured here: combo with cisplatin IC20,9.36%
same,inhibition,[1]; at 0.5 µM,-11.2% (inactive)
same,inhibition,[1]; [18],-3.81%
same,inhibition,"[1]; cisplatin combination, at 5 µM",-140%
same,inhibition,[1]; [19],-28.5%
same,inhibition,"[1]; single agent, at 5 µM",-22.2%
same,inhibition,[2]; at 0.5 µM,-16.6% (inactive)
same,inhibition,"[2]; cisplatin combo, at 5 µM",-19.4%
same,inhibition,[2]; [20],-9.5%
same,inhibition,[2]; [21],-38.3%
same,inhibition,"[2]; single agent, at 5 µM",-10.4%
same,inhibition,[3]; at 0.5 µM,11.6% (inactive)
same,inhibition,[3]; [22],-1.76%
same,inhibition,[3]; [23],17%
same,inhibition,"[3]; single agent, at 0.05 µM",-15.4%
same,inhibition,"[3]; single agent, at 5 µM",55%
O=C(O)C[C@H]1CCc2c1[nH]c1ccc(OCc3ccc(C4CCCC4)c(C(F)(F)F)c3)cc21,outcome,[4],inactive
CC(C)CCCCCCC/C=C\C(=O)O,fold change,[5]; [24],0.991 (inactive)
same,fold change,[5]; [25],0.344
same,cell count,[5]; [26],5830
same,cell count,[5]; [27],5880
CCCCCCCOC(=O)Cc1c(C)n(C(=O)c2ccc(Cl)cc2)c2ccc(OC)cc12,fold change,[5]; [24],0.949 (inactive)
same,fold change,[5]; [25],0.801
same,cell count,[5]; [26],6160
same,cell count,[5]; [27],6490
COc1nnc2ccc(N3CCC(c4ccc(OCCN5CCN(C)C(=O)[C@H]5C)cc4)CC3)nn12,outcome,[4],inactive
